Hits are enriched below; roughly 2.3% of the tested compounds scored in any of these assays.
GLP1R ag = agonists of human GLP-1 receptor | Potency, µM (top dose mostly 45.6 µM), for the others: at the highest dose activation, hits mostly activators | HEK293 GLP-1R CRE-luciferase, luminescence, 4-6 h; cells express a hypersensitive GLP-1R form | AID 624172 | P43220 | hit rate 0.007% among 380,000; note: % of control where 0% means no effect
PTHR1 agonist = PTHR1 (human) receptor agonism. AID 743266. Q03431. Potency, µM (doses to about 115 µM), for the others: at the top dose activation, hits mostly activators. HEK293 GP2 PTHR1 cells, GloSensor cAMP luminescence, 1 h. hit rate 0.075% among 410,000; note: nearly all actives have a fitted effect of over 55% in size
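HEK-293-derived GP2 cells expressing PTHR1 and a GloSensor cAMP reporter, 3,000/well, plated overnight, given luciferin plus IBMX (each 0.5 mM as added) for 1 h at 37 °C, then compound for 1 h at 37 °C. Luminescence was read after 15 min at room temperature.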
GRP78 ERSR act = inducers of ER stress response in human glioma cells. U87-MG GRP78 promoter luciferase reporter, 16 h. Potency, µM, inactives show top-dose activation, usual class: activators. hit rate 0.02% among 420,000. AID 602332; note: series mostly up to about 76 µM; % of control where 0% means no effect; nearly all actives have a fitted effect of over 35% in size
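Stably transfected U87-MG glioma cells carrying a GRP78-based luciferase sensor; 16 h compound incubation. Luminescence end-point read 10 min after Bright-Glo addition at room temperature.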
GLS inh = inhibitors of human glutaminase (GLS). O94925. GLS enzymatic activity, qHTS titration. Potency, µM (series often up to 45.5 µM), for the others: top-dose activity change, negative = inhibition, hits mostly inhibitors. hit rate 0.21% among 410,000. AID 624170; note: % is set by controls: 0 for no effect and ±100 for the full control effect
Target sequence (O94925 whole entry, looked up): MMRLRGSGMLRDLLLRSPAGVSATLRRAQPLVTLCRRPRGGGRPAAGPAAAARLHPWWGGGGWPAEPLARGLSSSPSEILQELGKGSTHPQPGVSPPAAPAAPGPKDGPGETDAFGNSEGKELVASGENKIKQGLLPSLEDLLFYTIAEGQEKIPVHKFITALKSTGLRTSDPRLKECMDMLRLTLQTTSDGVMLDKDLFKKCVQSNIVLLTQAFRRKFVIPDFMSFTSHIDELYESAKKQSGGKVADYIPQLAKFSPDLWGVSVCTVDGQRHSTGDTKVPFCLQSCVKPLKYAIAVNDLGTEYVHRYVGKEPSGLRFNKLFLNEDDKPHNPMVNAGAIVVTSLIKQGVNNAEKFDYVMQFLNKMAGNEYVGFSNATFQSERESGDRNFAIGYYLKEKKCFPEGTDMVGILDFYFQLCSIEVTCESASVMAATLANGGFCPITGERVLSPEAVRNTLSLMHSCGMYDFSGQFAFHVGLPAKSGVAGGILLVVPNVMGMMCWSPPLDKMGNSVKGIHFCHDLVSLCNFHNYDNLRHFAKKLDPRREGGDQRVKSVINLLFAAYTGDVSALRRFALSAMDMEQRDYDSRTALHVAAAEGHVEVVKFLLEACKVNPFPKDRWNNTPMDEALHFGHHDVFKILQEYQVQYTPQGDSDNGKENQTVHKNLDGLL
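hKGA in 45 mM KH2PO4 (pH 8.2), 0.02% Tween-20 with compound, then 1mM L-Glutamine (stock as added) plus glutamate oxidase/HRP/Amplex red coupling mix. Fluorescence read initially and after 30 min at RT; signal change reflects glutamate formation.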
GLP1R inv ag = GLP-1 receptor (human) inverse agonism. hit rate 1.6% among 410,000. AID 624417. HEK293 GLP-1R CRE-luciferase, luminescence, 24 h; GLP-1R form is constitutively active. Potency, µM (top dose mostly 38.3 µM), inactives show at the highest dose activity change, negative = inhibition, actives largely listed as inhibitors; note: % is set by controls: 0 for no effect and ±100 for the full control effect; nearly all actives have a fitted effect of over 55% in size
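Readout was luciferase luminescence, measured 12 min after detection reagent at room temperature. Beforehand, GLP-1R reporter HEK293 cells had sat 12 h, then received compounds for 24 hr at 37 deg C.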
12-LOX inh = ALOX12 (human) lipoxygenase inhibition | P18054 | purified 12hLO, xylenol orange hydroperoxide absorbance | Potency, µM (titrated, usually from 108 µM), for inactives: at the highest dose activity change, negative = inhibition, most hits filed as inhibitors | hit rate 1.1% among 580,000; note: % is set by controls: 0 for no effect and ±100 for the full control effect
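Hydroperoxide product was detected by ferrous iron/xylenol orange as the 573 to 405 nm absorbance ratio. Arachidonic acid at 40 uM (final) was turned over for 30 min at room temperature by 150 nM human 12hLO, pH 7.0 Hepes buffer, after 15 min compound preincubation.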
Starred values were filed as active, the others as inactive; i = inactive; ? = inconclusive; · = no result shown; ! = not confirmed by another sample; [ ] = dose if it differs, or a comment. Calls come from the whole dose curve; as a rule, active = well fitted curve in the direction sought with a large enough effect; inconclusive = small, poorly fitted or top-dose-only effect, or another doubt; inactive = no such curve, though single readings can be large; an effect the other way counts as inactive or inconclusive. Potency is the fitted concentration of half-maximal effect.

SMILES | GLP1R ag | PTHR1 agonist | GRP78 ERSR act | GLS inh | GLP1R inv ag | 12-LOX inh
CC1CCN(c2ccc(-c3noc(-c4cc5ccccc5oc4=O)n3)cc2)CC1 | · | · | · | · | · | 10.8%
O=C(COc1ccccc1)N1CCOCC12CCN(Cc1ccccc1)CC2 | · | · | · | · | · | 48.4%[176 µM]
CCCCNc1nc2c(c(=O)n(Cc3ccc(Cl)cc3)c(=O)n2C)n1C | · | i | -2.9% | -26.3% | -21.4% | ?
NC(N)=NN=C(c1ccc(F)cc1)c1ccc(C(F)(F)F)cc1 | -3.1% | i | -13.1% | 1.8% | 1.12µM* | ?
COc1ccccc1NC(=S)NC(=O)c1c(-c2ccccc2Cl)noc1C | 5.8% | -10.1% | -1.6% | 10.0% | 3.98µM* | ?
Cc1ccc(NC(=O)c2c(C)oc(C)c2C)c(O)c1 | · | · | · | · | · | 41.3%
Cc1cc(C)c(N2CCN(S(=O)(=O)N3CCCCCC3)CC2)c(C)c1 | -17.7% | -5.1% | -3.3% | 3.2% | 10µM* | 94.5%
Cc1ccc(NS(=O)(=O)c2ccc3[nH]c4c(c3c2)CCCCC4)cc1 | · | i | -10.6% | -12.9% | 11.2µM* | ?
CCN(c1ccccc1)C(CNS(=O)(=O)c1ccccc1)c1ccccc1 (stereo unspecified) | · | -31.4% | · | 23.8% | 10µM* | ?
Cc1cccc(CSc2nnc(CCCCCNC(=O)OC(C)(C)C)o2)c1 | 19.1% | -26.2% | 2.3% | 0.0% | 7.08µM* | 0.0%
O=C(O)Cc1ccc(Cl)nc1 | · | · | · | · | · | 0.0%
COc1ccc(-c2nc3c(C)cc(Br)cn3c2CC2CCCCC2)cc1OC | 13.8% | -9.2% | -4.4% | -2.7% | ? | 7.08µM*
CCCc1c(C)nc2ccc(Cl)cc2c1-c1ccccc1 | · | · | · | · | · | 1.78µM*
CCOc1ccccc1NC(=O)COC(=O)c1cc2c(C)nn(-c3ccc(F)cc3)c2s1 | · | · | · | · | · | 61.4%
Cc1noc(C)c1-c1cc2c(cc(C)n2CCN(C)C)c(-c2ccccc2O)n1 | · | · | · | · | · | 79.4µM*
CC(=Nc1ccc([N+](=O)[O-])cc1)N(C)C | · | · | · | · | · | -23.1%
Cc1onc(-c2ccccc2)c1C(=O)NC(=S)NNC(=O)c1ccc(O)cc1O | 0.6% | i | -2.3% | 26.2% | ? | ?
Fc1ccc(-c2cnc(COc3ccc(Cl)cc3)o2)cc1 | · | · | · | · | · | 14.1µM*
N#Cc1ccc(NC(=O)Nc2ccc(Cl)cc2)cc1 | -22.0% | -25.1% | -6.9% | -4.4% | 6.31µM* | 99.1%
CCc1ccc(-c2cc3c(=O)[nH]nc(SCC(=O)NC4CCCC4)n3n2)cc1 | · | · | · | · | · | -3.2%
CCNC(=S)NCC12CC3CC(CC(C3)C1)C2 | · | · | · | · | · | 39.8µM*
Cc1ccc(/C(C#N)=C\c2ccc(N3CCOCC3)o2)cc1 | -5.9% | -8.1%[57.5 µM] | ? | ? | 138.0% | 12.6µM*
COc1ccc(/C=C2\SC(=O)NC2=S)cc1OC | 14.7% | -35.0% | 7.6% | ? | 105.4% | 39.8µM*
N#C/C(=C/c1ccc(O)c(O)c1)c1nc2ccccc2[nH]1 | 15.3% | -3.1% | ? | ? | 18.5% | 7.94µM*
Fc1ccc(Nc2ccnc(-c3ccoc3)n2)cc1 | · | · | 2.3% | · | · | ?
SMILES | GLP1R ag | PTHR1 agonist | GRP78 ERSR act | GLS inh | GLP1R inv ag | 12-LOX inh
O=C1NCCCCC1Sc1ccc2c(c1)OCCCO2 (stereo unspecified) | · | · | · | · | · | -7.1%
Clc1ccccc1OCCCCn1ccnc1 | 9.8% | i | 0.0% | 4.2% | 5.0% | 16.9%
CN(CCc1ccccc1)[C@@H]1[C@H](O)[C@H](CO)O[C@@H]1CNC(=O)c1cccc(F)c1 | · | · | · | · | · | 18.1%
O=C(O)C(c1c[nH]c2cc(Cl)ccc12)N1CCN(C(c2ccccc2)c2ccccc2)CC1 (stereo unspecified) | · | · | · | · | · | 7.94µM*
Cc1ccc2nc(C)c(C(=O)N3CCN(c4ccc(F)cc4)CC3)cc2c1 | · | · | · | · | · | -54.8%
O=C(NCc1cccc(F)c1)c1nc2c(o1)CCN(Cc1cccc(F)c1F)CC2 | · | · | · | · | · | -11.9%[176 µM]
CC(C)=CCOc1ccc([C@@H]2COc3c(ccc4c3C=CC(C)(C)O4)C2)c(O)c1 | -2.6% | -39.5% | -5.8% | 3.6% | 10µM* | -14.4%
CC(C)(C)Sc1ccc2nc3c(n2c1)CCCC3 | ? | -19.1% | -2.0% | 3.9% | 10µM* | -0.6%
CC(=O)Nc1ccc(S(=O)(=O)N[C@H]2CO[C@H]3[C@@H]2OC[C@@H]3n2nnnc2-c2ccc3c(c2)OCO3)cc1 | · | · | · | · | · | 36.1%
FC(F)(F)c1cc(C(F)(F)F)c2ccc(N3CCN(c4ccc(Cl)cc4)CC3)nc2n1 | 8.1% | -0.9% | -0.5% | · | 7.8% | -9.7%
COc1ccc(C2c3ccc4ccccc4c3Oc3ncn(CCCO)c(=N)c32)cc1 (stereo unspecified) | 15.8% | -10.8% | -8.0% | ? | 5.62µM* | ?
Cc1ccc(N(C)C(=O)c2cc(-c3ccco3)nc3ccccc23)cc1 | · | · | · | · | · | 35.5µM*
COc1ccccc1N1CCN(CC(=O)c2ccc(F)cc2)CC1 | -1.4% | -3.4% | -2.4% | 3.7% | 7.1% | 1.12µM*
Cc1ccc(SCc2nc(-c3ccc(C(=O)NCC(C)c4ccccc4)cc3)oc2C)cc1 (stereo unspecified) | · | i | -3.5% | -13.8% | 4.47µM* | ?
CCSc1nc2ccccc2n1Cc1cccc([N+](=O)[O-])c1 | 20.2% | -22.9%[57.5 µM] | -8.9% | -10.9% | 11.2µM* | 59.3%
Cn1c(NCC(O)c2ccccc2)nc2c1c(=O)n(Cc1ccc(Cl)c(Cl)c1)c(=O)n2C (stereo unspecified) | -39.8% | -17.2% | -10.8% | 5.8% | 3.16µM* | ?
CSc1nc(Nc2ccc(Cl)cc2)c(C#N)c(=O)[nH]1 | 9.1% | i | -2.8% | -5.6% | 72.2% | 6.31µM*
O=Cc1c(Cl)[nH]c2ccccc12 | · | · | · | · | · | 30.4%
CCS(=O)(=O)Nc1cccc(C2=NN(S(=O)(=O)c3ccccc3)C(c3ccccc3C)C2)c1 (stereo unspecified) | · | · | · | · | · | 3.7%
CCOc1ccccc1NC(=O)CSc1nc2ccccc2nc1N1CCCC1 | -1.1% | -13.3% | 0.6% | -1.1% | ? | 3.5%[57.4 µM]
Cc1ccc(C2NC(=S)N3C(c4ccc(C)cc4)NC(=S)N23)cc1 (stereo unspecified) | 0.5% | i | 2.1% | 0.7% | 10.5% | ?
Cc1ccc(C(=O)C2CCN(C(=O)c3ccc(C)cc3)CC2)cc1 | -7.2% | -67.4% | -2.3% | 4.3% | 8.91µM* | ·
CO/N=C/NC(=O)N1OC[C@@H]2COc3ccc4ccccc4c3[C@@H]21 | -2.1% | i | -1.3% | 6.9% | -8.4% | 0.0%
Cc1cc(C(=O)N[C@H](c2ccccc2)[C@@]2(C)C[C@@H]2[C@@H](C)C(=O)Nc2ccc3ccccc3c2)n(C)n1 | 11.2% | -56.1% | -4.5% | -1.3% | 10µM* | ?
COc1ccc(-c2csc(NC(=O)CN3CCN(c4cccc(C(F)(F)F)c4)CC3)n2)cc1 | · | · | · | · | · | 13.8%

From PubChem BioAssay
